Laboratory results published in the supplement of paper PMC8728848.
About 410 targets per protein were measured; listed, in parts, are those with the strongest signals and a random draw of the rest.

Columns and labels:
Assay in all cases: glycan array binding signal (z-score within array); higher = stronger binding
Conditions in all cases: glycan notation: IUPAC condensed, linker removed; mutation: E347A
[1] = biological target: Fuc(a1-2)[Gal(a1-4)]Gal(b1-4)GlcNAc
Outline: (§1)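 From the Consortium for Functional Glycomics database, 3228 arrays were curated, keeping only those whose protein sequence was available. Binding is given as a within-array Z-score averaged across arrays sharing a protein sequence and across linkers. Negative Z-scores can be read as non-binding.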

[2] = biological target: Fuc(a1-3)[GalNAc(b1-4)]GlcNAc
Outline: as §1

Gal(a1-3)Gal(b1-4)GlcNAc = biological target: Gal(a1-3)Gal(b1-4)GlcNAc
Outline: as §1

Gal(a1-3)GalNAc = biological target: Gal(a1-3)GalNAc
Outline: as §1

Gal(a1-6)Glc = biological target: Gal(a1-6)Glc
Outline: as §1

Gal(b1-2)Gal = biological target: Gal(b1-2)Gal
Outline: as §1

[3] = biological target: Gal(b1-3)GlcNAc(b1-3)Gal(b1-4)GlcNAc
Outline: as §1

[4] = biological target: Gal(b1-3)[GlcNAc(b1-6)]GalNAc
Outline: as §1

[5] = biological target: Gal(b1-3)[Neu5Ac(a2-6)]GlcNAc(b1-6)Gal(b1-4)Glc
Outline: as §1

[6] = biological target: Gal(b1-4)GlcNAc(a1-6)Gal(b1-4)GlcNAc
Outline: as §1

[7] = biological target: Gal(b1-4)GlcNAc(b1-3)Gal(b1-4)GlcNAc
Outline: as §1

[8] = biological target: Gal(b1-4)GlcNAc(b1-3)GalNAc
Outline: as §1

[9] = biological target: Gal(b1-4)GlcNAc(b1-6)Gal(b1-4)GlcNAc
Outline: as §1

GlcNAc(b1-3)Gal = biological target: GlcNAc(b1-3)Gal
Outline: as §1

GlcNAc3Prop(b1-4)GlcNAc = biological target: GlcNAc3Prop(b1-4)GlcNAc
Outline: as §1

Man(a1-2)Man(a1-3)Man = biological target: Man(a1-2)Man(a1-3)Man
Outline: as §1

[10] = biological target: Man(a1-2)Man(a1-3)[Man(a1-2)Man(a1-6)]Man
Outline: as §1

[11] = biological target: Man(a1-2)Man(a1-3)[Man(a1-2)Man(a1-6)]Man(a1-6)[Man(a1-2)Man(a1-2)Man(a1-3)]Man
Outline: as §1

[12] = biological target: Man(a1-2)Man(a1-3)[Man(a1-6)]Man(a1-6)[Man(a1-2)Man(a1-3)]Man(b1-4)GlcNAc(b1-4)GlcNAc
Outline: as §1

[13] = biological target: Man(a1-2)Man(a1-6)[Man(a1-3)]Man(a1-6)[Man(a1-2)Man(a1-2)Man(a1-3)]Man
Outline: as §1

[14] = biological target: Man(a1-3)[Man(a1-6)]Man(a1-6)[Man(a1-2)Man(a1-3)]Man(b1-4)GlcNAc(b1-4)GlcNAc
Outline: as §1

[15] = biological target: Man(a1-3)[Man(a1-6)]Man(a1-6)[Man(a1-3)]Man(b1-4)GlcNAc(b1-4)GlcNAc
Outline: as §1

[16] = biological target: Neu5Ac(a2-3)Gal(b1-3)GlcNAc
Outline: as §1

[17] = biological target: Neu5Ac(a2-3)Gal6S(b1-4)[Fuc(a1-3)]GlcNAc
Outline: as §1

[18] = biological target: Neu5Gc(a2-3)Gal(b1-3)GlcNAc
Outline: as §1

B1: Surfactant Protein D (Human); Neck + Carbohydrate Recognition Domain (NCRD) (Homo sapiens) (protein)
chain: MLLFLLSALVLLTQPLGYLEAEMKTYSHRTMPSACTLVMCSSVESGLPGRDRDGREGPRGEKGDPGLPGAAGQAGMPGQAGPVGPKGDNGSVGEPGPKGDTGPSGPPGPPGVPGPAGREGALGKQGNIGPQGKPGPKGEAGPKGEVGAPGMQGSAGARGLAGPKGERGVPGERGVPGNTGAAGSAGAMGPQGSPGARGPPGLKGDKGIPGDKGAKGESGLPDVASLRQQVEALQGQVQHLQAAFSQYKKVELFPNGQSVGEKIFKTAQFVKPFTEAQLLCTQAGGQLASPRSAAENAALQQLVVAKNEAAFLSMTDSKTEGKFTYPTGESLVYSNWAPGEPNDDGGSADCVEIFTNGKWNDRACGAKRLVVCEF
glycan array binding signal (z-score) [1]: -0.321
glycan array binding signal (z-score) [2]: -0.435
glycan array binding signal (z-score) (Gal(a1-3)Gal(b1-4)GlcNAc): -0.244
glycan array binding signal (z-score) (Gal(a1-3)GalNAc): -0.384
glycan array binding signal (z-score) (Gal(a1-6)Glc): -0.408
glycan array binding signal (z-score) (Gal(b1-2)Gal): -0.48
glycan array binding signal (z-score) [3]: -0.211
glycan array binding signal (z-score) [4]: -0.15
glycan array binding signal (z-score) [5]: -0.424
glycan array binding signal (z-score) [6]: -0.244
glycan array binding signal (z-score) [7]: 0.532
glycan array binding signal (z-score) [8]: -0.384
glycan array binding signal (z-score) [9]: -0.317
glycan array binding signal (z-score) (GlcNAc(b1-3)Gal): -0.071
glycan array binding signal (z-score) (GlcNAc3Prop(b1-4)GlcNAc): -0.18
glycan array binding signal (z-score) (Man(a1-2)Man(a1-3)Man): 1.58
glycan array binding signal (z-score) [10]: 6.34
glycan array binding signal (z-score) [11]: -0.461
glycan array binding signal (z-score) [12]: 10.1
glycan array binding signal (z-score) [13]: 5.19
glycan array binding signal (z-score) [14]: 10.2
glycan array binding signal (z-score) [15]: 0.008
glycan array binding signal (z-score) [16]: -0.335
glycan array binding signal (z-score) [17]: -0.255
glycan array binding signal (z-score) [18]: 0
